# Results with a measured potency or affinity are listed apart. Inconclusive results are not listed. Activity calls are given as the source filed them.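 How the source made its calls: active means compound lowering the signal whose fitted half-maximal concentration is at most ten times its top tested dose; inconclusive means flat curve with 30 to 70% loss, or poor fit; inactive means the rest.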
# Test: viability loss in Mcl1-dependent HMC-1-8 cells, dose response, selectivity assay for A1 inhibitor project, cell-based, luminescence, dry powder (AID 504415)
# Conditions: HMC-1-8 (Mcl1-dependent) viability, Glo luminescence, 24 h; series mostly up to 35 µM
row,SMILES,outcome
1,CCOC(=O)N1CCN(c2c([N+](=O)[O-])c(=O)n(C)c3ccccc23)CC1,inactive
2,Cn1c(=O)c([N+](=O)[O-])c(Oc2ccccc2)c2ccccc21,inactive
3,Cc1ccc(Nc2c([N+](=O)[O-])c(=O)n(C)c3ccccc23)cc1,inactive
4,Cc1ccc(Nc2c([N+](=O)[O-])c(=O)oc3ccccc23)cc1,inactive
5,O=c1oc2ccccc2c(Cl)c1[N+](=O)[O-],inactive

# Source: PubChem BioAssay AID504415 (Broad Institute, 2011)
